Experimental data: ChEMBL document CHEMBL3988442, “University of Dundee, Small-Polar-MMV Screening Library” (2021)
Hit rate of the full screen: of about 48,000 compounds, about 13,000 (27%) showed an effect of 50% or more. This is one part of the list.

Each compound was assayed on Wolbachia pipientis (assay: Anti-Wolbachia Cell-Based Screen). Conditions: 5 µM.
Type: functional
Parameters: scale not given: in the data most compounds retested in dose-response had high values

Compound | Percent Effect [%]
O=S(=O)(CCCN1CCCCC1Cn1cncn1)c1ccccc1 (stereo unspecified) | 108.5
CCOc1ccccc1OCCN(C)Cc1ncnn1CC | -5.335
CCCC(=O)N1CCN(Cc2cc(-c3ccncc3)nn2C)CC1 | 103.8
Cc1cccc(CN2C[C@@H]3CN(C(=O)c4ccsc4)C[C@@H]3C2=O)c1 | 0.6245
Cc1nc(C(C)(C)NC(=O)Nc2ccncc2)no1 | -5.529
COCCN(C)C[C@@H]1CN(c2cc(C)nc3ccccc23)C[C@@H]1CO | 85.76
CCN(CC)c1ccc(C(=O)N(C)Cc2c(C)noc2C)cn1 | 3.136
NS(=O)(=O)CCCC(=O)N1CCC2(CC1)c1ccccc1CC2O (stereo unspecified) | -16.64
Cc1noc(-c2ccnc(N3CCN(C4CCOCC4)CC3)c2)n1 | 8.096
CCc1nc(C2CCCN2C(=O)CCc2ccc3c(c2)OCO3)no1 (stereo unspecified) | -10.43
CCn1ccnc1CN1CCN(CC(O)c2cccc(F)c2)CC1 (stereo unspecified) | 152.7
O=C(NCCn1ccnc1)N1CCCN(Cc2cccs2)CC1 | 115.6
Cc1cc(CN2CCN(C(=O)c3sccc3C3CC3)CC2)no1 | 143.4
COc1cccc(S(=O)(=O)CCN2CCN(CC(F)F)CC2)c1 | 1.442
Cc1cc(C(=O)N2CCc3c(CN(C)C(C)C)n[nH]c3C2)[nH]n1 | 101.7
CN1C(=O)CC(c2ccccc2)C12CCN(C(=O)c1ccc[nH]1)CC2 (stereo unspecified) | -3.808
NC(=O)C1CCN(Cc2ccc(S(=O)(=O)N3CCCC3)o2)CC1 | -8.364
Cl.O[C@@H]1CN(Cc2cccc(F)c2)CC[C@H]1NCc1ccccn1 | 63.1

Compound | Percent Effect [%]
CS(=O)(=O)NCC1CCCN(C(=O)Nc2ccccc2N2CCCC2)C1 (stereo unspecified) | 96.01
N#Cc1ccc(SCCOCCO)c(Cl)c1 | -25.21
Oc1cccc(CNC2CCN(CCc3ccncc3)CC2)c1 | -20.44
Cc1nc([C@H]2C[C@H]3CN(C(=O)c4ccoc4C)CC[C@@H]3O2)no1 | -4.157
Cc1cc(C2CCCN2C(=O)NCc2cccnc2OC(C)C)on1 (stereo unspecified) | 10.48
CS(=O)(=O)N1CCN(c2ccnc(N3CCCCC3)n2)CC1 | 0.3412
CCOC1CC2(CCN(C(C)=O)CC2)c2cc(F)ccc21 (stereo unspecified) | -13.1
Cn1nccc1-c1nc2c(cc1C(=O)O)CCN(C(=O)C1CC1)CC2.O=C(O)C(F)(F)F | -10.62
Cl.Cn1ncc2c1CCCC2NCc1cc(Br)cs1 (stereo unspecified) | 7.416
CNC(=O)CS(=O)(=O)C1CCN(S(=O)(=O)c2ccccc2Cl)CC1 | 17.8
COc1ccc(-c2noc([C@@H]3C[C@@H](O)CN3C3CCN(C)CC3)n2)cc1 | -10.46
CC(C)c1nc(C2CCCN2Cc2ccn(C)c(=O)c2)no1 (stereo unspecified) | -1.235
Cc1cnc(C(=O)N2CCCC(Cn3cc(CC(C)C)nn3)C2)cn1 (stereo unspecified) | -14.05
CC(C)CCN(c1cn[nH]c1)S(=O)(=O)c1cccc(C#N)c1 | -0.3515
CN(C)C(=O)CN1CCC(c2cccc(Cc3ccc(F)cc3)n2)CC1 | 83.25
CCc1cc(=O)[nH]c(NC2CCN(S(=O)(=O)c3ccccc3)CC2)n1 | 74.59
Cl.O=C(C1CC1)N1CCC2(CC1)CNc1ccc(F)cc12 | -2.948
Cc1nc2n(n1)CC(NCc1nc(-c3cccs3)no1)CC2 (stereo unspecified) | -19.82
